High-throughput results as filed in PubChem BioAssay.
FH mod: Identification of activators of human fumarate hydratase by quantitative high-throughput screening; Potency, µM (top dose mostly 79.9 µM), without a hit: top-dose activity change, negative = inhibition, most hits filed as inhibitors; AID 1347055, 2019; 0.22% of 54,000 active; FH coupled MDH/diaphorase resazurin fluorescence, 15 min; further: potency means the concentration at half of the fitted maximal effect; on the % scale 0 is the no-effect control and ±100 the full control effect; the screen sought activators but most active calls are inhibition curves; nearly all actives have a fitted effect of over 45% in size
DRV1 agonist: GPR32 (DRV1) agonism, beta-arrestin recruitment | AID 1346428 | 2.5% of 48,000 active | CHO-K1 GPR32 beta-arrestin PathHunter luminescence, 90 min; zero percent set by DMSO-only wells | activation, % at 76.9 µM | O75388;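 active means activation of at least 60% and not above a set upper limit, about 1 call in 100 departs from these limits; inconclusive means activation of 40% to 60%, or above that upper limit; inactive means activation under 40%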; further: 0% is about no effect
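PathHunter enzyme-fragment complementation, CHO-K1 GPR32 stable line; 2,500 cells/well, overnight attach; cpd 90 min 37 °C 5% CO2; detection reagent 1 h RT; chemiluminescence. DMSO = EC0.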
PTAP-TSG101 blk: TSG101-PTAP interaction inhibition, HIV-1 budding; Potency, µM (doses to about 115 µM), actives largely listed as inhibitors; AID 1347069; 44,000 tested, under 10 active; Q99816; Fluorescence polarization, FITC-PTAP peptide/Tsg101, 20 min; further: potency means the concentration at half of the fitted maximal effect; 0% is about no effect
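Steps: Tsg101 binding domain (10 uM final) in HEPES pH 7.5/NaCl/Tween 20/EDTA/TCEP; add compound; add FITC-PTAP peptide (50 nM final); incubate 20 min r.t.; read polarization.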
GALK inhibitor: GALK (human) enzyme inhibition; P51570; recombinant GALK, Kinase-Glo ATP luminescence, 1 h; Potency, µM (top dose mostly 57.5 µM), inactives show at the highest dose activity, negative = inhibition, hits mostly inhibitors; 44,000 tested, under 10 active; AID 1347072;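 further: plate controls were full GALK reaction for no effect and reaction lacking GALK for full effect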
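Luminescent ATP-depletion readout (Kinase-Glo Plus, 10 min) after 1 h RT reaction of 5 nM GALK, 35 uM ATP, 100 uM galactose, pH 8.0 HEPES buffer. Decreased kinase activity scored as inhibition.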
NTMT1 inh: inhibitors of human N-terminal methyltransferase NTMT1; NTMT1 MTase-Glo SAH luminescence, purified enzyme; Potency, µM (highest dose often 114 µM), for inactives: top-dose activity change, negative = inhibition, hits mostly inhibitors; 2.5% of 59,000 active; AID 1645870;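 further: potency means the concentration at half of the fitted maximal effect; plate controls were DMSO vehicle for no effect and no enzyme for full effect; nearly all actives have a fitted effect of over 65% in size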
Target sequence (Q9BV86 whole entry, looked up): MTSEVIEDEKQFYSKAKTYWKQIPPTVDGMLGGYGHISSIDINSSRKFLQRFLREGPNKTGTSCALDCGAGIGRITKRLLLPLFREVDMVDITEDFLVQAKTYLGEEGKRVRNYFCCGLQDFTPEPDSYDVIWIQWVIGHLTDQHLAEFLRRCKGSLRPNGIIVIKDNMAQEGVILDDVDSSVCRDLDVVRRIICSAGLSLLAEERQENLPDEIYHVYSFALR
B2AR arrestin ag: ADRB2 beta-arrestin recruitment; HTLA Tango cells, beta-arrestin recruitment, luciferase luminescence, 18 h; AID 1347077; Potency, µM (titrated, usually from 46.1 µM), most hits filed as activators; 44,000 tested, under 10 active; P07550;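 further: potency means the concentration at half of the fitted maximal effect; 0% = DMSO and full agonism = EC100 isoproterenol or metaproterenol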
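Receptor–beta-arrestin recruitment read by tTA-responsive luciferase: compound titrations (up to 46 µM) incubated 18 h with Tango cells, then luminescent substrate 15 min at room temperature. Concentration-response fits classified by r2, efficacy and activity.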
DYRK1A inh-1: blocks recombinant human DYRK1A kinase activity. shares compounds with NTMT1 inh. recombinant DYRK1A, Kinase-Glo ATP depletion luminescence. Potency, µM (top dose mostly 76.9 µM), for the others: top-dose activity change, negative = inhibition, actives largely listed as inhibitors. 80% of 100 active. AID 2705
CLK4 inh-1: CLK4 kinase inhibition, SAR round 2 | Potency, µM (series often up to 76.9 µM), for the others: top-dose activity, negative = inhibition, usual class: inhibitors | recombinant Clk4, Kinase-Glo ATP luminescence, 4.5 h | 90% of 90 active | shares compounds with NTMT1 inh
Target sequence (Q9HAZ1 whole entry, looked up): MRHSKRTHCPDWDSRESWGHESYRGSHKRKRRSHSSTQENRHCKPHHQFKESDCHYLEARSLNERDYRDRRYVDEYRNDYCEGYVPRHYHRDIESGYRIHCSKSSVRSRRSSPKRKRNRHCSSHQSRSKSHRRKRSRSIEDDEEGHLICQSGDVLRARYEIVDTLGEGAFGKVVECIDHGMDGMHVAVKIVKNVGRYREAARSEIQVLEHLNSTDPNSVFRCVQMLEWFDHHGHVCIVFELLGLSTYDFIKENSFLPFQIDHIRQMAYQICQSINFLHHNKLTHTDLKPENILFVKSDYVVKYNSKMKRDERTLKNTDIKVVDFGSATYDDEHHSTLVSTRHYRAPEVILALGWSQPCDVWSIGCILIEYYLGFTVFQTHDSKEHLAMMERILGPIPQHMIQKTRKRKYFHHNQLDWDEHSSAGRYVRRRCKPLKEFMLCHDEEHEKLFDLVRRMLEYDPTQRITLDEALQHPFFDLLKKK
CLK4 inh-2: CLK4 kinase inhibition, SAR round 2; shares compounds with NTMT1 inh; Reaction Biology kinase assay, 10 uM ATP; Potency, µM, most hits filed as inhibitors; 100% of 65 active; AID 504421; calls by dose curve
DYRK1A inh-2: DYRK1A kinase inhibition | Potency, µM, hits mostly inhibitors | shares compounds with NTMT1 inh | Reaction Biology kinase assay, 10 uM ATP | AID 504424 | 90% of 65 active;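 active means compounds that showed inhibition of Dyrk1a and received a fitted potency; inactive means compounds that showed no inhibition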
CLK2 inh: CLK2 kinase inhibition; shares compounds with NTMT1 inh; Reaction Biology kinase assay, 10 uM ATP; Potency, µM, hits mostly inhibitors; 90% of 65 active; AID 504427;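 active means compound that inhibits Clk2 kinase in the dose series, with an IC50 potency reported; inactive means no inhibition seen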
CLK3 inh: CLK3 kinase inhibition | shares compounds with NTMT1 inh | recombinant CLK3 kinase assay, 10 uM ATP | Potency, µM, hits mostly inhibitors | 40% of 65 active;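 active means compounds that inhibited Clk3 enough in the ten-dose series to give a half-maximal potency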
DYRK1B inh: inhibitors of human Dyrk1b kinase. shares compounds with NTMT1 inh. Recombinant Dyrk1b kinase assay, 10 uM ATP. Potency, µM, usual class: inhibitors. 80% of 65 active. AID 504429;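 active means compounds whose dose response shows an inhibitor phenotype against the kinase Dyrk1b; inactive means compounds showing no inhibitor phenotype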
CLK1 RBC: blocks human CLK1 kinase activity | 90% of 65 active | Potency, µM, actives largely listed as inhibitors | shares compounds with NTMT1 inh | AID 504430 | recombinant Clk1 kinase assay, 10 uM ATP;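 active means compounds that block the splicing kinase Clk1 enough to give a fitted half-inhibition concentration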
NNMT inh: counter-screen for NTMT1 inhibitors: human NNMT inhibition | AID 1645878 | NNMT MTase-Glo luminescence, SAH detection | 10% of 120 active | Potency, µM (doses to about 57.1 µM), for inactives: top-dose activity, negative = inhibition, usual class: inhibitors | shares compounds with NTMT1 inh
* hit, by the source's call; [ ] = dose if it differs, or a comment. Compounds with a hit are over-represented: about 3.7% of the library has one in this group of screens. Unless noted, the call rests on the fitted dose curve; in most records, active means well fitted curve in the direction sought with a large enough effect; inconclusive means small, poorly fitted or top-dose-only effect, or another doubt; inactive means no such curve, though single readings can be large; an effect the other way counts as inactive or inconclusive.

Results for c1nc(OCc2cnc[nH]2)c2cc(-c3ccc4c(c3)OCO4)ccc2n1 ?
NTMT1 inh: -10.1%; DYRK1A inh-1: 8.23µM*

What do the screens show for `COc1ccccc1[C@@H]1C2=C(CC(C)(C)CC2=O)Nc2n[nH]c(C(F)(F)F)c21`?
FH mod: -3.1%; NTMT1 inh: inconclusive

Results for Cc1occc1CNc1ncnc2ccc(-c3ccc4c(c3)OCO4)cc12 ?
NTMT1 inh: inconclusive; DYRK1A inh-1: 0.0923µM*; CLK4 inh-2: 0.047*; DYRK1A inh-2: 0.057µM*; CLK2 inh: 2.73µM*; CLK3 inh: 6.45µM*; DYRK1B inh: 0.431µM*; CLK1 RBC: 0.086µM*

Results for c1csc(CNc2ncnc3ccc(-c4ccoc4)cc23)c1 ?
NTMT1 inh: inconclusive; DYRK1A inh-1: 1.46µM*

What do the screens show for `COc1cc(N2CCC(O)CC2)ccc1Nc1nc(Nc2ccccc2S(=O)(=O)C(C)C)c2[nH]cnc2n1`?
FH mod: -19.3%; NTMT1 inh: 1.4%[57.5 µM]; NNMT inh: inconclusive

Results for C[C@H](Nc1nc(N[C@H](C)C(F)(F)F)nc(-c2cccc(Cl)n2)n1)C(F)(F)F ?
NTMT1 inh: 2.7%

Results for Cc1ccc(CNc2ncnc3ccc(-c4ccc5c(c4)OCO5)cc23)s1 ?
NTMT1 inh: -0.1%[57.5 µM]; DYRK1A inh-1: 0.519µM*; CLK4 inh-2: 0.117*; DYRK1A inh-2: 1.16µM*; CLK2 inh: 15µM*; CLK3 inh: inactive; DYRK1B inh: 15µM*; CLK1 RBC: 0.888µM*

What do the screens show for `CC(=O)c1cccc(NS(=O)(=O)c2ccc3[nH]c4c(c3c2)CCCCC4)c1`?
FH mod: inconclusive; DRV1 agonist: 31.6; PTAP-TSG101 blk: inactive; GALK inhibitor: 1.2%; NTMT1 inh: -11.2%; B2AR arrestin ag: inactive

Results for Cc1ccc(C)c(N2CCN(C(=O)CCNS(=O)(=O)c3ccc4c(c3)CCN4C(=O)C3CC3)CC2)c1 ?
FH mod: -9.2%; DRV1 agonist: 48.7; PTAP-TSG101 blk: inactive; GALK inhibitor: -0.1%; NTMT1 inh: -1.3%; B2AR arrestin ag: inactive

How did CCOc1ccc(NS(=O)(=O)c2ccc3[nH]c4c(c3c2)CCCC4)cc1 do in these assays?
FH mod: inconclusive; DRV1 agonist: 48.6; PTAP-TSG101 blk: inactive; GALK inhibitor: 4.8%; NTMT1 inh: inconclusive; B2AR arrestin ag: inactive

How did Cc1cccc(NS(=O)(=O)c2ccc3[nH]c4c(c3c2)CCCCCC4)c1 do in these assays?
FH mod: inconclusive; DRV1 agonist: 6.3; PTAP-TSG101 blk: inactive; GALK inhibitor: inconclusive; NTMT1 inh: -1.2%; B2AR arrestin ag: inactive

How did c1c[nH]c(CNc2ncnc3ccc(-c4ccc5c(c4)OCO5)cc23)n1 do in these assays?
NTMT1 inh: -11.7%; DYRK1A inh-1: 0.367µM*; CLK4 inh-2: 0.034*; DYRK1A inh-2: 0.155µM*; CLK2 inh: 3.59µM*; CLK3 inh: 15µM*; DYRK1B inh: 1.12µM*; CLK1 RBC: 0.191µM*

How did CC(=O)Nc1sc2c(c1-c1ccc(C(N)=O)cc1)CCNC2 do in these assays?
NTMT1 inh: -11.5%

Results for C/C=C/C=C/C=C/C(=O)O[C@@H]1C=C2COC(=O)[C@]2(O)[C@@]2(C)CCCC(C)(C)[C@H]12 ?
FH mod: -10.6%[53.3 µM]; NTMT1 inh: -14.8%[29.8 µM]; NNMT inh: -12.3%[28.6 µM]

Results for CCNC(=O)c1ccc(-c2ccc3ncnc(NCCc4cnc[nH]4)c3c2)o1 ?
NTMT1 inh: -3.0%[57.5 µM]; CLK4 inh-1: 1.3µM*

How did Cc1ccsc1CNc1ncnc2ccc(-c3ccc4c(c3)OCO4)cc12 do in these assays?
NTMT1 inh: -12.3%; DYRK1A inh-1: 0.0823µM*; CLK4 inh-2: 0.035*; DYRK1A inh-2: 0.035µM*; CLK2 inh: 2.16µM*; CLK3 inh: 6.55µM*; DYRK1B inh: 0.506µM*; CLK1 RBC: 0.069µM*

Results for Cc1cccc(CNc2ncnc3ccc(-c4ccc5c(c4)OCO5)cc23)c1 ?
NTMT1 inh: 5.2%[57.5 µM]

What do the screens show for `c1nc(NCc2ccoc2)c2cc(-c3ccc4c(c3)OCO4)ccc2n1`?
NTMT1 inh: inconclusive; DYRK1A inh-1: 0.0923µM*; CLK4 inh-2: 0.038*; DYRK1A inh-2: 0.126µM*; CLK2 inh: 0.877µM*; CLK3 inh: 4.65µM*; DYRK1B inh: 0.938µM*; CLK1 RBC: 0.111µM*

What do the screens show for `COc1ccc(N2C[C@]34C=C[C@H](O3)C(C(=O)O)C4C2=O)cc1OC` (some centres undefined)?
NTMT1 inh: 13.2%

How did N=c1ccn2c(n1)O[C@H]1C(O)[C@@H](CO)O[C@H]12 (some centres undefined) do in these assays?
FH mod: -6.2%[53.3 µM]
